These results are taken from PubChem BioAssay (Tox21).

Assay [1] in a line: qHTS assay to identify aromatase inhibitors - cell viability counter screen (AID 743084;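 note: cells stimulated with testosterone during compound exposure; nearly all actives have a fitted effect of over 55% in size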; note: potency is the fitted concentration of half-maximal effect). (In general: qHTS replaces the single test concentration by a dilution series.)
Assay [2] has as its target Aryl hydrocarbon receptor (Homo sapiens) (UniProt P35869). Kind of assay: qHTS assay to identify small molecule that activate the aryl hydrocarbon receptor (AhR) signaling pathway (AID 743085).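 Note: HG2L7.5c1 human HepG2 liver cells with stably integrated DRE-driven firefly reporter; series mostly up to about 70 µM; nearly all actives have a fitted effect of over 15% in size.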 The method, boiled down:
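Measured in HG2L7.5c1 cells: CellTiter-Fluor signal (30 min incubation, 37C) for viability, then luciferase luminescence (30 min, room temperature). Compound contact time was 24 h at 37C, following a 5 h pre-incubation.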

Assay [3] in a line: qHTS assay to identify small molecule that activate the aryl hydrocarbon receptor (AhR) signaling pathway - cell viability counter screen (AID 743086). Note: nearly all actives have a fitted effect of over 45% in size. Note: potency is the fitted concentration of half-maximal effect. The method, boiled down:
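HepG2-AhR-luc (HG2L7.5c1) cells, 4000/well, treated 24 h at 37 C with compound; viability measured as CellTiter-Fluor fluorescence after 30 min in the same wells as the luciferase read.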

Assay [4] can be described thus: qHTS assay to identify small molecule antagonists of the peroxisome proliferator-activated receptor gamma (PPARg) signaling pathway - cell viability counter screen (AID 743194). Note: nearly all actives have a fitted effect of over 55% in size. Note: potency is the fitted concentration of half-maximal effect. The note with it: Potency: co-treated with 50 nM rosiglitazone. The method, boiled down: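 Cytotoxicity counter screen in PPARg-bla HEK293H cells, same wells as reporter assay. Compounds plus 50 nM rosiglitazone (final) for 17 h at 37 C, then viability read by CellTiter-Glo luminescence.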

Assay [5] can be described thus: qHTS assay for small molecule agonists of the antioxidant response element (ARE) signaling pathway - cell viability counter screen (AID 743203; calls by dose curve; note: nearly all actives have a fitted effect of over 55% in size; note: potency is the fitted concentration of half-maximal effect). A digest of the protocol: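 Cells (ARE-bla HepG2, 2,000/well) receive DMSO-dissolved compounds after a 5 hrs rest. Plates incubate 16 hrs at 37C/5% CO2. CellTiter-Glo luminescence is then recorded after 30 min at room temperature.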

A short description of assay [6]: qHTS assay for small molecule activators of the heat shock response signaling pathway - cell viability counter screen (AID 743209). Note: nearly all actives have a fitted effect of over 50% in size. Note: potency is the fitted concentration of half-maximal effect. The method, boiled down:
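Quantitative HTS format, Tox21 10K library. HeLa cells carrying an HSE-driven beta-lactamase reporter were treated 5 h at 37 C, then assessed for viability by CellTiter-Glo luminescence.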

Assay [7] is described as follows: qHTS assay for small molecule activators of the heat shock response signaling pathway (AID 743210; active = well fitted activation curve with a large enough effect in the signal ratio in the repeat runs, with a control signal flat, not every such curve was filed as active; the % refers to the signal ratio;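 note: HeLa cells with beta-lactamase reporter driven by heat shock elements; series mostly up to about 63 µM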). The method, boiled down: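 Quantitative high-throughput format using an engineered HeLa line in which heat shock response elements drive beta-lactamase; after 5 h with compound, cells received a B/G FRET substrate and fluorescence was read.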
The target in assay [8] is Peroxisome proliferator-activated receptor gamma (Homo sapiens) (UniProt P37231). Kind of assay: qHTS assay to identify small molecule antagonists of the peroxisome proliferator-activated receptor gamma (PPARg) signaling pathway (AID 743191; calls by dose curve; note: nearly all actives have a fitted effect of over 30% in size; note: potency is the fitted concentration of half-maximal effect). The method, boiled down:
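GeneBLAzer PPARg UAS-bla HEK293H cells, 5 h post-plating, exposed to compounds 17 h at 37C. LiveBLAzer B/G FRET substrate added for 1 h at room temperature; beta-lactamase reporter read by fluorescence intensity.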

The nature of assay [9]: qHTS assay for small molecule agonists of the antioxidant response element (ARE) signaling pathway (AID 743202; active = well fitted activation curve with a large enough effect in the signal ratio in the repeat runs, not every such curve was filed as active; the % refers to the signal ratio; note: potency is the fitted concentration of half-maximal effect). The method, boiled down:
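Agonist mode reporter screen: HepG2 cells with ARE-controlled beta-lactamase are incubated with test compounds for 16 h at 37 C, and beta-lactamase activity is measured as fluorescence of cleaved B/G FRET substrate.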

The target in assay [10] is Peroxisome proliferator-activated receptor gamma (Homo sapiens) (UniProt P37231). Description: qHTS assay to identify small molecule agonists of the peroxisome proliferator-activated receptor gamma (PPARg) signaling pathway (AID 743094; active = well fitted activation curve with a large enough effect in the signal ratio in the repeat runs, not every such curve was filed as active; the % refers to the signal ratio). The method, boiled down:
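Stably transfected HEK293H cells (GeneBLAzer PPARg UAS-bla) were incubated with test substances for 17 h at 37C after a 5 h pre-incubation; beta-lactamase activity was then detected by FRET substrate fluorescence.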

Where “and” joins values, the source holds several entries; their conditions need not be identical. Identical values can stand only once. Inconclusive results are not listed. Calls of active or inactive are those of the source. Unless noted, calls come from the whole dose curve; as a rule, active = well fitted curve in the direction sought with a large enough effect in the repeat runs; inconclusive = weak or mixed curves; inactive = no such curve, though single readings can be large; an effect the other way counts as inactive or inconclusive.

Sequence of Aryl hydrocarbon receptor (Homo sapiens) (P35869 whole entry, looked up): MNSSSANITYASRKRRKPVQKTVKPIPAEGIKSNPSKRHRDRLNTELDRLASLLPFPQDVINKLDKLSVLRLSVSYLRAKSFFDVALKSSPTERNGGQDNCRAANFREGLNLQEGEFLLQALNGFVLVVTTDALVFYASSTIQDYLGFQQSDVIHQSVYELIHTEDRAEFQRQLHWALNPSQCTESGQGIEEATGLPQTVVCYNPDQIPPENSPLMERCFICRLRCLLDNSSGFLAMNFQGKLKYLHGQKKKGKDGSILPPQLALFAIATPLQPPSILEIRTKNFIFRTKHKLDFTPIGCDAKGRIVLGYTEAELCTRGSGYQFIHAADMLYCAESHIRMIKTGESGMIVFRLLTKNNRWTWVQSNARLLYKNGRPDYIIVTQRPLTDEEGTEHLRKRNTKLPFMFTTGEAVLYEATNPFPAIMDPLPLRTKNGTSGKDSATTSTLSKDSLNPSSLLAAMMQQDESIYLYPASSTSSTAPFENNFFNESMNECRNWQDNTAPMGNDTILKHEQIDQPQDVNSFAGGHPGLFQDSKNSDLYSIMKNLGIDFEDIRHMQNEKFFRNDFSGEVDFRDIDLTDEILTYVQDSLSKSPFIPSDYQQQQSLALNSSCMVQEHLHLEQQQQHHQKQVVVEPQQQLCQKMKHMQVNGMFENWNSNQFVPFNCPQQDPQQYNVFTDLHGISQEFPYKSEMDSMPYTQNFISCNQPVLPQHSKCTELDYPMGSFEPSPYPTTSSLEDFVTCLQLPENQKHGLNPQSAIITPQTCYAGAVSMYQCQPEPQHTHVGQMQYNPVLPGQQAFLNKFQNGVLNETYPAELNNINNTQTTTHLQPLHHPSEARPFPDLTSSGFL
Sequence of Peroxisome proliferator-activated receptor gamma (Homo sapiens) (P37231 whole entry, looked up): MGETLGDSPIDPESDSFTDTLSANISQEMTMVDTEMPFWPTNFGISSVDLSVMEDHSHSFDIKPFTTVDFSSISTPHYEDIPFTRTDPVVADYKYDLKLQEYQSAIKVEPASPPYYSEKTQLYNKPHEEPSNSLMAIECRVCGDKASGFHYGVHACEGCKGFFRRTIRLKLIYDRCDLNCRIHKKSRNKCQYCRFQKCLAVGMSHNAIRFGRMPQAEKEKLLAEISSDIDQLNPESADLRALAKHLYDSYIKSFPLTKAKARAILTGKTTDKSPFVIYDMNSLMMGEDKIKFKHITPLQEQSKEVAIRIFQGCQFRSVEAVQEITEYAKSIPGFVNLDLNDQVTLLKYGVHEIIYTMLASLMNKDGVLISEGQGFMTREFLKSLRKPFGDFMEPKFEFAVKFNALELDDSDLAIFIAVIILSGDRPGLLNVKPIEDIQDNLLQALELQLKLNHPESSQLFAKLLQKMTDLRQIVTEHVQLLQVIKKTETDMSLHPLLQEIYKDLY

On to `Cc1cccc(C)c1NC1=NCCCS1`, for which the Potency result in [1], in assay [2], in assay [3], in [4], in assay [5] and in assay [6] was “inactive” in each case. The Potency entry in assay [7] is “inactive”.
Turning to `CCCCCCCCCCCC[N+](C)(C)CCOc1ccccc1`, the Potency in [1] was 26.6 µM (active) and 27.3 µM (active); in [3], 68.6 µM (active); in [4], 21.9 µM (active) and 13.3 µM (active); in assay [5], 30.6 µM (active) and 29.8 µM (active); in assay [6], 34.7 µM (active). The Potency result in [2] was “inactive”.
With `O=C(NC(=O)c1cc(F)c(F)cc1Cl)Nc1cc(F)ccc1N1CCC(C(=O)O)CC1`, the Potency result in assay [1], in [2], in assay [3], in assay [9], in assay [5] and in [6] was “inactive” each time. Also, in assay [7], the Potency result is “inactive”. The Potency in assay [8] is 1.9 µM (active).
With `COC(=O)C1(O)c2ccccc2-c2ccccc21`, the Potency result in [1], in assay [2], in [3], in [4], in [5] and in assay [6] was “inactive” each time.
Take `Clc1ccc(Cl)c(Cl)c1`: the Potency result in assay [1], in assay [2], in assay [3], in assay [4], in assay [5] and in assay [6] was “inactive” each time.
On to `O=P(OCC(Br)CBr)(OCC(Br)CBr)OCC(Br)CBr` (stereo not given), for which the Potency entry in [1], in assay [2] and in assay [6] was “inactive” each time. The Potency in assay [8] was 44.2 µM (active); in assay [5], 36.6 µM (active).
As to `CC1(C)[C@H](C(=O)O[C@H](C#N)c2cccc(Oc3ccccc3)c2)[C@@H]1C=C(Br)Br`, the Potency entry in [1], in assay [2], in assay [3], in [4], in assay [5] and in assay [6] was “inactive” each time.
Take `C[C@]12C=CC3=C4CCC(=O)C=C4CC[C@H]3[C@@H]1CC[C@@H]2O`: the Potency entry in [1], in assay [2], in assay [3], in assay [4], in [5] and in [6] was “inactive” in each case. Also, the Potency in assay [9] was 6.07 µM (active).
`CC(=O)NNc1ccccc1`: the Potency entry in assay [1], in [2], in assay [3], in assay [4], in [9] and in assay [5] was “inactive” each time. For the same compound, the Potency entry in assay [6] was “inactive”.
As for `COc1cc(C[C@@H](C)N)c(OC)cc1Br`, the Potency entry in assay [1], in assay [2], in [8], in assay [4], in assay [5] and in [6] was “inactive” in each case. Besides, the Potency result in assay [7] was “inactive”.
Turning to `C#C[C@]1(O)CC[C@H]2[C@@H]3CCC4=CC(=O)CCC4=C3C=C[C@@]21CC`, the Potency result in assay [1], in assay [2], in [3], in assay [4], in [5] and in assay [6] was “inactive” throughout. Also, the Potency entry in [7] is “inactive”.
Turning to `CC(Oc1cc(Cl)c(Cl)cc1Cl)C(=O)O` (stereo not given), the Potency entry in assay [1], in assay [2], in assay [3], in [4], in [5] and in assay [6] was “inactive” throughout.
Regarding `Cc1ccc2c(C)cccc2c1`, the Potency result in assay [1], in [2], in assay [3], in assay [8], in assay [4] and in assay [5] was “inactive” in each case. Moreover, the Potency result in assay [6] and in [7] was “inactive” throughout.
With `C[C@H]1[C@@H]2Cc3ccc(O)cc3[C@@]1(C)CCN2C`, the Potency entry in assay [1], in [2], in assay [3], in [4], in [5] and in assay [6] was “inactive” in each case. Moreover, the Potency entry in assay [7] is “inactive”.
For `CC(Oc1cccc(Cl)c1)C(=O)O` (stereo not given), the Potency result in [1], in [2], in assay [10], in assay [8], in assay [4] and in assay [9] was “inactive” in each case. For the same compound, the Potency result in [5], in assay [6] and in assay [7] was “inactive” throughout.
`CCCCCCCCCCCCN(C)C`: the Potency result in assay [1], in assay [2], in [3], in assay [10], in assay [5] and in assay [6] was “inactive” throughout. Moreover, in assay [7], the Potency result was “inactive”.
For `O=C(Cc1ccccc1)c1ccccc1`, the Potency result in [1], in assay [2], in assay [3], in assay [4], in [9] and in assay [5] was “inactive” in each case. The Potency result in assay [6] and in [7] was “inactive” each time.
For the compound `CCCSP(=S)(OCC)Oc1ccc(SC)cc1` (stereo not given), the Potency entry in [1], in assay [3], in [10], in assay [8], in assay [4] and in [9] was “inactive” in each case. Also, the Potency result in assay [5] and in assay [6] was “inactive” in each case.
